The target of assay [1] is sheep Cyclooxygenase-2 (Cox2), PTGS2 (gene 443460) (UniProt P79208). In words: NVS_ENZ_oCOX2: NovaScreen (NVS) Enzymatic Assay for sheep Cyclooxygenase-2 (Cox2) (AID 2283231). A digest of the protocol:
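Compounds were first run at 25 uM in duplicate against tissue-extracted ovine COX-2; those passing a preset inhibition threshold went to singleton concentration-response testing with a 50 uM maximum. Read-out: absorbance at 0.66 hour.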

Assay [2] has as its target sheep Cyclooxygenase-1 (Cox1), PTGS1 (gene 443551) (UniProt P05979). The experiment in a line: NVS_ENZ_oCOX1: NovaScreen (NVS) Enzymatic Assay for sheep Cyclooxygenase-1 (Cox1) (AID 2283239).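 Further: actives reduce cyclooxygenase activity so potencies are for inhibitors.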 A digest of the protocol:
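Cell-free colorimetric assay of enzyme activity in a native extract of ovine seminal vesicles. Absorbance was read 0.66 hour after compound addition. Loss of signal relative to the DMSO negative control was scored, with actives from the 25 uM duplicate primary screen retested in concentration series.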

Assay [3] deals with Adenosine receptor A1 (Bos taurus) (UniProt P28190). The experiment in a line: NVS_GPCR_bAdoR_NonSelective: NovaScreen (NVS) G Protein-Coupled Receptor Assay for bovine Adenosine Receptor (AdoR), Non-selective Binding (AID 2283244). A digest of the protocol:
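Cell-free binding with membranes from bovine striatum: radioligand displaced by test chemical, read after 1 h by filtration and scintillation. Single-point 25 uM duplicate primary, 50 uM top concentration in follow-up curves, DMSO baseline.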

Assay [4] addresses human Adenosine A2a Receptor (AdoRA2a), ADORA2A (gene 135) (UniProt P29274). In words: NVS_GPCR_hAdoRA2a: NovaScreen (NVS) G Protein-Coupled Receptor Assay for human Adenosine A2a Receptor (AdoRA2a) (AID 2283256). Summed up:
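Compounds screened in duplicate at 25 uM, with actives followed up in concentration series, for displacement of a radioligand from HEK293-derived receptor protein. Bound counts read by filter scintillation at 1.5 hours, DMSO as baseline.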

In assay [5] the target is rat Constitutive Nitric Oxide Synthase (CNOS), Nos1 (gene 24598) (UniProt P29476). In words: NVS_ENZ_rCNOS: NovaScreen (NVS) Enzymatic Assay for rat Constitutive Nitric Oxide Synthase (CNOS) (AID 2283236). Summed up: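 Single 25 uM duplicate screen, then concentration series to 50 uM for chemicals meeting threshold. Rat brain membrane-derived CNOS activity detected radiometrically by filtration and scintillation counting, 1 h after compound addition; DMSO as baseline.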
rat Constitutive Nitric Oxide Synthase (CNOS), Nos1 (gene 24598), sequence (P29476 whole entry, looked up): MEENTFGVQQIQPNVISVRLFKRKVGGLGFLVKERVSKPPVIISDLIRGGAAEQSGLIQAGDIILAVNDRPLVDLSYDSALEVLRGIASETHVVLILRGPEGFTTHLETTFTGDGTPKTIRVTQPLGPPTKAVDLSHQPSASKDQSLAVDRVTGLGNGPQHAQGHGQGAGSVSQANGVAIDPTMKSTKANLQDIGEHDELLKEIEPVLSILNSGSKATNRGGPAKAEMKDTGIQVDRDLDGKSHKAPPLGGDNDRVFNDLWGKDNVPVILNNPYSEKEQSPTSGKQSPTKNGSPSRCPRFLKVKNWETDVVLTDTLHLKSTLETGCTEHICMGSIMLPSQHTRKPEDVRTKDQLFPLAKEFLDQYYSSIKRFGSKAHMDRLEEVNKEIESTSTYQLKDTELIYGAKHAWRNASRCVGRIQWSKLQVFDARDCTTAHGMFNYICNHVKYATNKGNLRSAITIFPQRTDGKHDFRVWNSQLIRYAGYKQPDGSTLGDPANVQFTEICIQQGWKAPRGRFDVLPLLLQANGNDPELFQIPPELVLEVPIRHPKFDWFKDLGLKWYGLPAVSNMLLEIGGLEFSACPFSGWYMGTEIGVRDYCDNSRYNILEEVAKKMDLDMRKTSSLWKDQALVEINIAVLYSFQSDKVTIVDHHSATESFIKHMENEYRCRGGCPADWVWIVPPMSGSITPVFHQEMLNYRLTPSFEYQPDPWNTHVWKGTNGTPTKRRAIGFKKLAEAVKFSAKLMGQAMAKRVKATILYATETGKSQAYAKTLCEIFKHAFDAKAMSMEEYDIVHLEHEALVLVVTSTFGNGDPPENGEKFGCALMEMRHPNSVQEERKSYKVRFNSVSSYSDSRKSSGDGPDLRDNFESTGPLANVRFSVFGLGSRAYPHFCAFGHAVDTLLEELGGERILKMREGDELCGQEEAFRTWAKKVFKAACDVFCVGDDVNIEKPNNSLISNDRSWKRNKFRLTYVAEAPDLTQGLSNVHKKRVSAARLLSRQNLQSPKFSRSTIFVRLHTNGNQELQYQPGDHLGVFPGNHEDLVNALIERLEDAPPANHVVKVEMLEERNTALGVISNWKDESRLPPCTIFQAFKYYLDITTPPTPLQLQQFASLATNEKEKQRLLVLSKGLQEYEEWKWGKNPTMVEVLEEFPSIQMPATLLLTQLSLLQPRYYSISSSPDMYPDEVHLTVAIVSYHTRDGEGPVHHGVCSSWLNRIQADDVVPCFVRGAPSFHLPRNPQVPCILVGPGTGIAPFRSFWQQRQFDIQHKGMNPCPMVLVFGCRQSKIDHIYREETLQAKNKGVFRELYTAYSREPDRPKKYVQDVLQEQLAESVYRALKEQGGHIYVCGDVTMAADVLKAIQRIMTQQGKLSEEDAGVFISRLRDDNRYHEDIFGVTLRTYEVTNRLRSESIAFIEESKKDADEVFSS

Assay [6] addresses human Serotonin, 5-Hydroxytryptamine Receptor 7 (5HT7), HTR7 (gene 3363) (UniProt P34969). The experiment in a line: NVS_GPCR_h5HT7: NovaScreen (NVS) G Protein-Coupled Receptor Assay for human Serotonin, 5-Hydroxytryptamine Receptor 7 (5HT7) (AID 2283255).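 Further: hits reduce specific radioligand binding relative to DMSO.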 A digest of the protocol:
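Filter-bound radioactivity counted after 1 h, with loss of specific radioligand binding fitted against DMSO. Membrane protein came from CHO cells expressing human 5HT7. Chemicals were tested first at 25 uM in duplicate, then in concentration series if active.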

Assay [7] has as its system guinea pig Leukotriene B4 Receptor (LTB4), gene 100379538. The experiment in a line: NVS_GPCR_gLTB4: NovaScreen (NVS) G Protein-Coupled Receptor Assay for guinea pig Leukotriene B4 Receptor (LTB4) (AID 2283247). A digest of the protocol:
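Membranes from guinea pig spleen incubated 2 h with radioligand and compound; bound counts measured by filtration and scintillation. Screened first at 25 uM in duplicate, then actives titrated to a 50 uM top concentration relative to DMSO.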

Assay [8] concerns the target guinea pig Opioid, Kappa 1 Receptor (OpiateK), OPRK1 (gene 100135587) (UniProt P41144). In words: NVS_GPCR_gOpiateK: NovaScreen (NVS) G Protein-Coupled Receptor Assay for guinea pig Opioid, Kappa 1 Receptor (OpiateK) (AID 2283252).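 Further: active means reduced radioligand binding relative to DMSO.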 A digest of the protocol:
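Radioligand binding to kappa opioid receptor in guinea pig cerebellar membranes, read by filtration and scintillation at 2 h. Compounds first tested in duplicate at 25 uM, then actives in concentration series; signal loss fitted against DMSO.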

The test system of assay [9] is bovine Angiotensin II Receptor Type 2 (AT2), gene 407157. In words: NVS_GPCR_bAT2: NovaScreen (NVS) G Protein-Coupled Receptor Assay for bovine Angiotensin II Receptor Type 2 (AT2) (AID 2283240). A digest of the protocol:
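Radioligand displacement on bovine cerebellar membranes, 1 hour incubation, filter-based scintillation counting; loss of signal vs DMSO. Duplicate single-point screen at 25 uM, then concentration-response to 50 uM maximum.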

In assay [10] the target is guinea pig Leukotriene D4 Receptor (LTD4), CYSLTR1 (gene 100135514) (UniProt Q2NNR5). The experiment in a line: NVS_GPCR_gLTD4: NovaScreen (NVS) G Protein-Coupled Receptor Assay for guinea pig Leukotriene D4 Receptor (LTD4) (AID 2283248). A digest of the protocol: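 Guinea pig lung membrane preparation; bound radioligand measured by filter scintillation after 1 h, loss of signal versus DMSO marking displacement. Compounds tested at 25 uM in duplicate, hits retested to max 50 uM.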
guinea pig Leukotriene D4 Receptor (LTD4), CYSLTR1 (gene 100135514), sequence (Q2NNR5 whole entry, looked up): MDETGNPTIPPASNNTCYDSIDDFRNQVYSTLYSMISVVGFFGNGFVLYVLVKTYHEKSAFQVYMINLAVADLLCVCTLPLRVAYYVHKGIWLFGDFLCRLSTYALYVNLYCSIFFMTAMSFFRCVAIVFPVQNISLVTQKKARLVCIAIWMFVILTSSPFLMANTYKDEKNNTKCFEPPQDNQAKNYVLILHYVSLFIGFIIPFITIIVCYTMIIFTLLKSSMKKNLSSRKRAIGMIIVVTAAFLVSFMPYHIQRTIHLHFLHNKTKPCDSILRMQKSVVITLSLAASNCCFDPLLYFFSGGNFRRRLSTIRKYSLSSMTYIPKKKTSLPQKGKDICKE

The target of assay [11] is human Serotonin, 5-Hydroxytryptamine Receptor 5A (5HT5A), HTR5A (gene 3361) (UniProt P47898). In words: NVS_GPCR_h5HT5A: NovaScreen (NVS) G Protein-Coupled Receptor Assay for human Serotonin, 5-Hydroxytryptamine Receptor 5A (5HT5A) (AID 2283251). A digest of the protocol:
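Membranes from HEK293 cells, radioligand binding read by filtration and scintillation after 1 h. Single-concentration duplicate testing at 25 uM, then concentration-response for actives; positive-direction fitting relative to DMSO.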

Assay [12] concerns the target rat Catechol-O-Methyl Transferase (COMT), Comt (gene 24267) (UniProt P22734). In words: NVS_ENZ_rCOMT: NovaScreen (NVS) Enzymatic Assay for rat Catechol-O-Methyl Transferase (COMT) (AID 2283235). A digest of the protocol: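 Rat dorsal striatum extract served as COMT source; product quantified by HPLC/spectrophotometry, read at 0 h after dosing. Primary single-concentration screen at 25 uM, followed by concentration series to a 50 uM maximum.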

The target of assay [13] is human Adenosine A1 Receptor (AdoRA1), ADORA1 (gene 134) (UniProt P30542). In words: NVS_GPCR_hAdoRA1: NovaScreen (NVS) G Protein-Coupled Receptor Assay for human Adenosine A1 Receptor (AdoRA1) (AID 2283254). A digest of the protocol:
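Each chemical is first tested twice at 25 uM, actives later in dilution series, against a radioligand bound to human cortex membranes; after 1 h, filter-retained counts are compared with DMSO controls, lower signal indicating displacement.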

Consider 16 compounds from PubChem BioAssay (EPA / NIEHS).

Inconclusive results are not listed. Calls of active or inactive are those of the source. How the source made its calls: active means hit-call score of the fitted dose curve at least 0.9, where 1 is the maximum; inconclusive means response in the unintended direction; inactive means score below 0.9.

sheep Cyclooxygenase-1 (Cox1), PTGS1 (gene 443551), sequence (P05979 whole entry, looked up): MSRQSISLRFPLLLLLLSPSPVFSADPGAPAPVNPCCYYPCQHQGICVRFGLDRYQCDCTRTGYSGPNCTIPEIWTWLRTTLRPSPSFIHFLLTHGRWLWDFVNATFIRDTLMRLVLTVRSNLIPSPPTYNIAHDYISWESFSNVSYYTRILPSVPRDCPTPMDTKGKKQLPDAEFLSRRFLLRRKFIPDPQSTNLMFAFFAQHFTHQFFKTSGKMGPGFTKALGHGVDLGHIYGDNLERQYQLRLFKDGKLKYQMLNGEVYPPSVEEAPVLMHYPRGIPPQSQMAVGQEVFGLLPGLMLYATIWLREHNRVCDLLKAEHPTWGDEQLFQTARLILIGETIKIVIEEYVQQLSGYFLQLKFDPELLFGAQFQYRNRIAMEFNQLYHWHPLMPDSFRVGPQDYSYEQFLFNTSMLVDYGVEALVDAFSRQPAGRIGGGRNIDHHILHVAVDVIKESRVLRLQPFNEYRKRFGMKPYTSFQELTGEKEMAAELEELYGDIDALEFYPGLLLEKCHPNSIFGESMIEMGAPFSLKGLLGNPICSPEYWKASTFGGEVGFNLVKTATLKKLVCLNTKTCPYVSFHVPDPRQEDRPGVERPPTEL
human Adenosine A2a Receptor (AdoRA2a), ADORA2A (gene 135), sequence (P29274 whole entry, looked up): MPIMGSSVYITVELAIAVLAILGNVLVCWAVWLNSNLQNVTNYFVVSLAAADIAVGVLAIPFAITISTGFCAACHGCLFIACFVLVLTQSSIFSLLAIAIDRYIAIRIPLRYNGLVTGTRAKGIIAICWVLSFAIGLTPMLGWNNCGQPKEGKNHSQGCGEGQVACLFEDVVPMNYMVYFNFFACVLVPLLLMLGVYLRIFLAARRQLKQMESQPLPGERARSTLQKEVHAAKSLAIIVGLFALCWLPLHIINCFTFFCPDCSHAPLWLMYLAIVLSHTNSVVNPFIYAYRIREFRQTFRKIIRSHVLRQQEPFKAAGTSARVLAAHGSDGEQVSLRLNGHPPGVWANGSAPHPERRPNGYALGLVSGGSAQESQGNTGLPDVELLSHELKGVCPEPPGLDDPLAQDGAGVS
sheep Cyclooxygenase-2 (Cox2), PTGS2 (gene 443460), sequence (P79208 whole entry, looked up): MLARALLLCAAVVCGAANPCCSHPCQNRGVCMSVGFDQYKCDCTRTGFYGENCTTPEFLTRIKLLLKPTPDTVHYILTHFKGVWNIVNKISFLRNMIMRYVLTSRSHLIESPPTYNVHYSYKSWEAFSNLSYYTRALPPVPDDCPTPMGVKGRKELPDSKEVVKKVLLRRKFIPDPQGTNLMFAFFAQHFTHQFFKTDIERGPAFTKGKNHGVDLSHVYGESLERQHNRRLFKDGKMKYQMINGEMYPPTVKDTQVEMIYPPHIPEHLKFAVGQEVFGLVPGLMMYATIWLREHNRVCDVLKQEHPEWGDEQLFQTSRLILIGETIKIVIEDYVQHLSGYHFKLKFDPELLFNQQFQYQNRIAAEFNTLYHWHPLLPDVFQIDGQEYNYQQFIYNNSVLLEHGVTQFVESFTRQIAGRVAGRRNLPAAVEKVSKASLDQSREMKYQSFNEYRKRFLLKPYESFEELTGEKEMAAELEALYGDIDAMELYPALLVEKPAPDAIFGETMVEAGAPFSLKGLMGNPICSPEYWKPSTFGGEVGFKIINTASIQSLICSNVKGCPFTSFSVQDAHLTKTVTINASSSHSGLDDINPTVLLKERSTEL
Adenosine receptor A1 (Bos taurus), sequence (P28190 whole entry, looked up): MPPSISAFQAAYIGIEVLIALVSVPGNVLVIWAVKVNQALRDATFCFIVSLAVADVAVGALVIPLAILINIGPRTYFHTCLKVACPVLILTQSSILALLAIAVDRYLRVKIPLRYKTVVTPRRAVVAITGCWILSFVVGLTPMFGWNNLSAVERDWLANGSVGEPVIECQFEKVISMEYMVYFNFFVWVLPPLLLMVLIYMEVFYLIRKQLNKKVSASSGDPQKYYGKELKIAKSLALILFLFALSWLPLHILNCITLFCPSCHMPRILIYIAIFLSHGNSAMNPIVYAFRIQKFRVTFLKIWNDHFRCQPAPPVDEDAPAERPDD
rat Catechol-O-Methyl Transferase (COMT), Comt (gene 24267), sequence (P22734 whole entry, looked up): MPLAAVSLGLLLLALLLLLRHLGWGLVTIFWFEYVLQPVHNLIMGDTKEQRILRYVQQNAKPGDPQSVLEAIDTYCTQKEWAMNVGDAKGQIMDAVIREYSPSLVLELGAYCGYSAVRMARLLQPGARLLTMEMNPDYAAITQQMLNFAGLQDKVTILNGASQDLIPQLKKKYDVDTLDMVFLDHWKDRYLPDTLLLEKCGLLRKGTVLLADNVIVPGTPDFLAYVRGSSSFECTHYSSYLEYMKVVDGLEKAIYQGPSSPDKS
human Serotonin, 5-Hydroxytryptamine Receptor 7 (5HT7), HTR7 (gene 3363), sequence (P34969 whole entry, looked up): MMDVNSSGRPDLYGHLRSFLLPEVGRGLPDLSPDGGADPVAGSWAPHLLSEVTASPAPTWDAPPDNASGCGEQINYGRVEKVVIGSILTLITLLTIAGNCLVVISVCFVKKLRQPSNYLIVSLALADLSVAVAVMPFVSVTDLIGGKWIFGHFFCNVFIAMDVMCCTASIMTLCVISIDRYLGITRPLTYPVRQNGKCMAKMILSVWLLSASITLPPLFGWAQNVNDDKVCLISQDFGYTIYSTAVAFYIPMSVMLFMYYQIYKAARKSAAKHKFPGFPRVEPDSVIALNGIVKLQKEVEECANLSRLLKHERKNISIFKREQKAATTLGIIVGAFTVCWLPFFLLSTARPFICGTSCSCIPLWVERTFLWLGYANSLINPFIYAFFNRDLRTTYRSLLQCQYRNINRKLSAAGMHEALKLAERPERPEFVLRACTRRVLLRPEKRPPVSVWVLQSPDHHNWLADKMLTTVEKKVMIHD
guinea pig Opioid, Kappa 1 Receptor (OpiateK), OPRK1 (gene 100135587), sequence (P41144 whole entry, looked up): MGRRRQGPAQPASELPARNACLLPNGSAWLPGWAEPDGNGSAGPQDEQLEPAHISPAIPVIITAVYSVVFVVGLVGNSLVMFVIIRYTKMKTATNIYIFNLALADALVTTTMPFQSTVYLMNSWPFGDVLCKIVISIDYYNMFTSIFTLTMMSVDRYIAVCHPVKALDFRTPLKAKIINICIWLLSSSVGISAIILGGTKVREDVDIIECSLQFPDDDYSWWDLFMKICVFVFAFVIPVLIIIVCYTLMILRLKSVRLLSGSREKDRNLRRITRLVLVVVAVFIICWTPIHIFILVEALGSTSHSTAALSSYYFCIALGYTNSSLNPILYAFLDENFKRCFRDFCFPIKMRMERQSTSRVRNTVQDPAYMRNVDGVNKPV

Regarding `Nc1ccccc1N`, the concentration at half-maximal activity (AC50) was 14.9 µM (active) in [1], 9.16 µM (active) in assay [3] and 0.975 µM (active) in [4]. Besides, the compound was called inactive in [2].

`CC(C)c1ccc(C(=O)N=C(N)N)cc1S(C)(=O)=O`: in assay [5], the result was inactive. Besides, the AC50 in assay [6] is 8.17 µM (active).

`O=[N+]([O-])C(CO)(CO)CO`: the compound was called inactive in assay [2].

On to `CCCCCCC(=O)OCC`, for which the outcome in assay [2] was inactive.

With `Cc1ccc(C)c(O)c1C`, in assay [1], the AC50 was 3.04 µM (active).

Regarding `COc1cc(S(=O)(=O)O)c(C)cc1N=Nc1c(O)ccc2cc(S(=O)(=O)O)ccc12`, the compound was called inactive in [5], in assay [3], in assay [7] and in [8]. For the same compound, the AC50 in [6] was 14.8 µM (active).

Take `FC(F)(F)C(F)(F)C(F)(F)C(F)(F)C(F)(F)C(F)(F)CCI`: in [5], the call was inactive.

On to `CC(=O)OC/C=C(\C)CCC=C(C)C`, for which the half-maximal activity concentration (AC50) in assay [1] is 9.67 µM (active); in assay [2] it was 8.78 µM (active).

As for `COc1cc(-c2nc(NC(=O)c3cc4cc(C)cc(C)c4n3CC(=O)O)sc2CCC2CCCCC2)c(OC)cc1Cl`, the AC50 in assay [2] was 4 µM (active); in [9], 29.4 µM (active). In addition, the call in assay [10] and in [11] was inactive.

As to `O=c1c(O)c(-c2ccc(O)c(O)c2)oc2cc(O)cc(O)c12`, the AC50 was 12.4 µM (active) in [12], 0.89 µM (active) in assay [3] and 11.8 µM (active) in assay [4]. Moreover, the compound was called inactive in assay [13].

In the case of `C=CCc1ccc(O)c(OC)c1`, in assay [1], the AC50 is 15.7 µM (active). Moreover, the compound was called inactive in assay [7].

For the compound `CCOC(=O)C(C)(C)Oc1ccc(Cl)cc1`, the AC50 in [1] was 8.26 µM (active). Besides, the outcome in [2] was inactive.

Regarding `CC=Cc1ccc(O)c(OC)c1`, in assay [2], the outcome was inactive.

Take `CC1=C(/C=C/C(C)=C/C=C/C(C)=C/CO)C(C)(C)CCC1`: the concentration at half-maximal activity (AC50) was 15.5 µM (active) in assay [1] and 17.9 µM (active) in assay [2]. In addition, the call in assay [12] was inactive.

For `CCCCN(CCCC)CCCC`, the result in [1] was inactive.

On to `CCOc1ccc2c(c1)C(C)=CC(C)(C)N2`, for which the compound was called inactive in assay [5] and in assay [4].

As usually defined, the AC50 is the concentration giving half of the maximal activity seen.
